Test results taken from PubChem BioAssay (NCI).
The panel holds about 83,000 compounds, 20% with a hit somewhere; the sample as a whole holds those more often.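 48-hour exposure, single concentration, 96-well plates; percent growth endpoint where 0 means no net growth. Active: below 10.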 Values without a mark were called inactive. Activity calls are given as the source filed them.

Experiments:
Test in all cases: NCI-60 one-dose screen, 48 h (100 = growth as untreated, 0 = no growth, -100 = all killed)
Settings in all cases: 10 µM unless noted
NCI-H23 lung = test system: NCI-H23 lung
NCI-H226 lung = test system: NCI-H226 lung
NCI-H322M lung = test system: NCI-H322M lung
HOP-62 NSCLC = test system: HOP-62 NSCLC
NCI-H460 lung = test system: NCI-H460 lung
HOP-92 NSCLC = test system: HOP-92 NSCLC
NCI-H522 lung = test system: NCI-H522 lung
A549/ATCC NSCLC = test system: A549/ATCC NSCLC
786-0 renal = test system: 786-0 renal
COLO 205 colon = test system: COLO 205 colon

Q: With `Cn1cc(-c2noc(C(=O)c3cn(C)c4ncccc34)n2)c2ccccc21` as the compound, how does the growth (NCI-H23 lung) read?
A: 92.3%

Q: And the growth (NCI-H226 lung)?
A: 89.4%

Q: And the growth (NCI-H322M lung)?
A: 95.5%

Q: And the growth (HOP-62 NSCLC)?
A: 95%

Q: What about the growth (NCI-H460 lung) of the same compound?
A: 99.3%

Q: What about the growth (HOP-92 NSCLC) of the same compound?
A: 41.4%

Q: What about the growth (NCI-H522 lung) of the same compound?
A: 81.1%

Q: And the growth (A549/ATCC NSCLC)?
A: 100%

Q: What about the growth (786-0 renal) of the same compound?
A: 94.5%

Q: What about the growth (COLO 205 colon) of the same compound?
A: 99.8%

Q: With `CCN=C1C=CC(=C(c2ccc(N(CC)CC)cc2)c2ccc(N(CC)CC)cc2)c2ccccc21` as the compound, how does the growth (NCI-H23 lung) read?
A: -53.5% (active)

Q: And the growth (NCI-H226 lung)?
A: -58.3% (active)

Q: What about the growth (NCI-H322M lung) of the same compound?
A: -38.9% (active)

Q: And the growth (HOP-62 NSCLC)?
A: -71.8% (active)

Q: And the growth (NCI-H460 lung)?
A: -72% (active)

Q: And the growth (HOP-92 NSCLC)?
A: -72.8% (active)

Q: What about the growth (NCI-H522 lung) of the same compound?
A: -65.5% (active)

Q: What about the growth (A549/ATCC NSCLC) of the same compound?
A: -59.8% (active)

Q: And the growth (786-0 renal)?
A: -64.3% (active)

Q: What about the growth (COLO 205 colon) of the same compound?
A: -90.7% (active)

Q: How did the growth (NCI-H23 lung) turn out when `Cc1ccc2c(c1)/C(=N\N=C/c1cn(C(C)C)c3ccccc13)C(=O)N2` was run?
A: 61.7%

Q: And the growth (NCI-H226 lung)?
A: 56.1%

Q: And the growth (NCI-H322M lung)?
A: 61.1%

Q: What about the growth (HOP-62 NSCLC) of the same compound?
A: 49%

Q: And the growth (NCI-H460 lung)?
A: 40.5%

Q: And the growth (HOP-92 NSCLC)?
A: 71.8%

Q: What about the growth (NCI-H522 lung) of the same compound?
A: 14.4%

Q: What about the growth (A549/ATCC NSCLC) of the same compound?
A: 60.8%

Q: And the growth (786-0 renal)?
A: 93%

Q: What about the growth (COLO 205 colon) of the same compound?
A: -29.8% (active)

Q: Which results are given for `Cn1cc(-c2noc(-c3cn(C)c4ncccc34)n2)c2cc(Cl)ccc21`?
A: growth (NCI-H23 lung): 91.5%; growth (NCI-H226 lung): 115%; growth (NCI-H322M lung): 91.2%; growth (HOP-62 NSCLC): 93.2%; growth (NCI-H460 lung): 88%; growth (HOP-92 NSCLC): 135%; growth (NCI-H522 lung): 7.71% (active); growth (A549/ATCC NSCLC): 79.7%; growth (786-0 renal): 95.4%; growth (COLO 205 colon): 91.9%

Q: `CCOC(=O)c1cc(C#N)n2ncc3ccccc3c12` was tested. Which growth (NCI-H23 lung) did it give?
A: 94.1%

Q: What about the growth (NCI-H226 lung) of the same compound?
A: 91.2%

Q: And the growth (NCI-H322M lung)?
A: 102%

Q: And the growth (HOP-62 NSCLC)?
A: 90.8%

Q: And the growth (NCI-H460 lung)?
A: 101%

Q: What about the growth (HOP-92 NSCLC) of the same compound?
A: 80.7%

Q: And the growth (NCI-H522 lung)?
A: 93.3%

Q: What about the growth (A549/ATCC NSCLC) of the same compound?
A: 100%

Q: And the growth (786-0 renal)?
A: 95.7%

Q: What about the growth (COLO 205 colon) of the same compound?
A: 118%

Q: For `CC1=C/C(=C(\c2cc(C)c(O)c(C(=O)O)c2)c2c(Cl)cccc2Cl)C=C(C(=O)O)C1=O`, which growth (NCI-H23 lung) is on record?
A: 98.8%

Q: And the growth (NCI-H226 lung)?
A: 96.7%

Q: And the growth (NCI-H322M lung)?
A: 97.7%

Q: And the growth (HOP-62 NSCLC)?
A: 97%

Q: And the growth (NCI-H460 lung)?
A: 104%

Q: What about the growth (HOP-92 NSCLC) of the same compound?
A: 92.9%

Q: What about the growth (NCI-H522 lung) of the same compound?
A: 97.8%

Q: And the growth (A549/ATCC NSCLC)?
A: 100%

Q: What about the growth (786-0 renal) of the same compound?
A: 102%

Q: And the growth (COLO 205 colon)?
A: 110%

Q: For `C[C@@H]1C[C@H]2C(=O)O[C@@H](C)[C@H](NC(=O)[C@H](Cc3cc(F)cc(F)c3)NC(=O)Nc3ccc(Cl)cc3F)C(=O)N3C[C@H](O)C[C@H]3C(=O)N3CCN(C)C[C@H]3C(=O)N[C@@H](C)C(=O)N2C1`, which growth (NCI-H23 lung) is on record?
A: 36.2%

Q: What about the growth (NCI-H226 lung) of the same compound?
A: 52.6%

Q: What about the growth (NCI-H322M lung) of the same compound?
A: 72.8%

Q: And the growth (HOP-62 NSCLC)?
A: 47.8%

Q: What about the growth (NCI-H460 lung) of the same compound?
A: 36%

Q: What about the growth (HOP-92 NSCLC) of the same compound?
A: 37.8%

Q: What about the growth (NCI-H522 lung) of the same compound?
A: 26.7%

Q: And the growth (A549/ATCC NSCLC)?
A: 53.6%

Q: What about the growth (786-0 renal) of the same compound?
A: 74.1%

Q: And the growth (COLO 205 colon)?
A: 12%

Q: For `CC(=O)n1cc(C=O)c2ccccc21`, which growth (NCI-H23 lung) is on record?
A: 94.4%

Q: And the growth (NCI-H226 lung)?
A: 91.1%

Q: What about the growth (NCI-H322M lung) of the same compound?
A: 105%

Q: And the growth (HOP-62 NSCLC)?
A: 103%

Q: And the growth (NCI-H460 lung)?
A: 112%

Q: What about the growth (HOP-92 NSCLC) of the same compound?
A: 94.8%

Q: What about the growth (NCI-H522 lung) of the same compound?
A: 91.3%

Q: And the growth (A549/ATCC NSCLC)?
A: 89.4%

Q: What about the growth (786-0 renal) of the same compound?
A: 101%

Q: And the growth (COLO 205 colon)?
A: 104%

Q: How did the growth (NCI-H23 lung) turn out when `NNC(=O)c1ccc(C(=O)NN)cc1` was run?
A: 101%

Q: What about the growth (NCI-H226 lung) of the same compound?
A: 97.6%

Q: And the growth (NCI-H322M lung)?
A: 102%

Q: And the growth (HOP-62 NSCLC)?
A: 115%

Q: What about the growth (NCI-H460 lung) of the same compound?
A: 104%

Q: What about the growth (HOP-92 NSCLC) of the same compound?
A: 104%

Q: What about the growth (NCI-H522 lung) of the same compound?
A: 101%

Q: And the growth (A549/ATCC NSCLC)?
A: 100%

Q: What about the growth (786-0 renal) of the same compound?
A: 114%

Q: What about the growth (COLO 205 colon) of the same compound?
A: 138%

Q: What does the source list for `CCN(CC)c1ccc(/C=C/c2ccc3cc(C)ccc3[n+]2CC)cc1`?
A: growth (NCI-H23 lung): -1.98% (active); growth (NCI-H226 lung): 21.4%; growth (NCI-H322M lung): 35.9%; growth (HOP-62 NSCLC): 4.01% (active); growth (NCI-H460 lung): -48.4% (active); growth (HOP-92 NSCLC): -17.5% (active); growth (NCI-H522 lung): -27.7% (active); growth (A549/ATCC NSCLC): 8.77% (active); growth (786-0 renal): 16.2%; growth (COLO 205 colon): -21.7% (active)

Q: With `CC(C)OC(=O)Nc1cc(F)c(F)cc1F` as the compound, how does the growth (NCI-H23 lung) read?
A: 99%

Q: And the growth (NCI-H226 lung)?
A: 98%

Q: And the growth (NCI-H322M lung)?
A: 96.3%

Q: And the growth (HOP-62 NSCLC)?
A: 99.8%

Q: And the growth (NCI-H460 lung)?
A: 104%

Q: What about the growth (HOP-92 NSCLC) of the same compound?
A: 102%

Q: And the growth (NCI-H522 lung)?
A: 97.8%

Q: And the growth (A549/ATCC NSCLC)?
A: 97.8%

Q: What about the growth (786-0 renal) of the same compound?
A: 107%

Q: And the growth (COLO 205 colon)?
A: 113%

Q: Which results are given for `C[C@@H](NC(=O)[C@@H](CC(=O)N1CCC(N2CCCCC2)CC1)N1C(=O)[C@@H](N2C(=O)OC[C@@H]2c2ccccc2)[C@H]1/C=C/c1cccc(Cl)c1)c1ccccc1`?
A: growth (NCI-H23 lung): 87.8%; growth (NCI-H226 lung): 89.8%; growth (NCI-H322M lung): 82.1%; growth (HOP-62 NSCLC): 87.6%; growth (NCI-H460 lung): 13.3%; growth (HOP-92 NSCLC): 58.3%; growth (NCI-H522 lung): 64.2%; growth (A549/ATCC NSCLC): 63.9%; growth (786-0 renal): 65%; growth (COLO 205 colon): -54.6% (active)

Q: For `Cc1ccc(NC(=O)N[C@@H](Cc2cc(F)cc(F)c2)C(=O)N[C@@H]2C(=O)N3CCC[C@H]3C(=O)N3CCOC[C@H]3C(=O)N[C@@H](C)C(=O)N3C[C@H](C)C[C@H]3C(=O)O[C@H]2C)cc1`, which growth (NCI-H23 lung) is on record?
A: 33.5%

Q: What about the growth (NCI-H226 lung) of the same compound?
A: 30.5%

Q: And the growth (NCI-H322M lung)?
A: 62.2%

Q: And the growth (HOP-62 NSCLC)?
A: 26.7%

Q: And the growth (NCI-H460 lung)?
A: 26.4%

Q: What about the growth (HOP-92 NSCLC) of the same compound?
A: 39.4%

Q: And the growth (NCI-H522 lung)?
A: 37.7%

Q: What about the growth (A549/ATCC NSCLC) of the same compound?
A: 27.3%

Q: What about the growth (786-0 renal) of the same compound?
A: 34.1%

Q: And the growth (COLO 205 colon)?
A: 10% (active)

Q: `C#CC(OC(=O)N(C)C)(c1ccccc1)c1ccc(F)cc1` (stereo not given) was tested. Which growth (NCI-H23 lung) did it give?
A: 98.7%

Q: What about the growth (NCI-H226 lung) of the same compound?
A: 89.7%

Q: And the growth (NCI-H322M lung)?
A: 128%

Q: What about the growth (HOP-62 NSCLC) of the same compound?
A: 116%

Q: What about the growth (NCI-H460 lung) of the same compound?
A: 96.7%

Q: What about the growth (HOP-92 NSCLC) of the same compound?
A: 92.9%

Q: And the growth (NCI-H522 lung)?
A: 83.2%

Q: And the growth (A549/ATCC NSCLC)?
A: 75%

Q: What about the growth (786-0 renal) of the same compound?
A: 120%

Q: What about the growth (COLO 205 colon) of the same compound?
A: 158%
